Where “and” joins values, the source holds several entries; their conditions need not be identical. Equal entries are not always repeated. Records with an inconclusive call do not appear. Calls of active or inactive are those of the source. Unless noted, the call rests on the fitted dose curve; in most records, active means well fitted curve in the direction sought with a large enough effect; inconclusive means small, poorly fitted or top-dose-only effect, or another doubt; inactive means no such curve, though single readings can be large; an effect the other way counts as inactive or inconclusive.
Assays:
7G8 = test: qHTS profiling for inhibitors of Plasmodium falciparum proliferation (AID 504749); further: nearly all actives have a fitted effect of over 60% in size; further: potency means the concentration at half of the fitted maximal effect;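 on activity, negative = inhibition: 0% = DMSO vehicle and full inhibition = artemisinin control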; conditions: P. falciparum in erythrocytes, SYBR Green DNA, 72 h; series mostly up to 12.8 µM
In short: (§1)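 Infected RBCs, 0.3% parasitemia/2.5% Hct final; cpd 72 h, 37 C, 5% CO2; lysis buffer with saponin/triton/SYBR Green I, o/n RT dark; FI 485/535; norm. to artemisinin (0.29 uM) and DMSO.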

CP237 = test: as above; conditions: P. falciparum in erythrocytes, SYBR Green DNA, 72 h; series mostly up to 28.7 µM
In short: as §1

CP268 = test: as above; conditions: P. falciparum in erythrocytes, SYBR Green DNA, 72 h; series mostly up to 28.7 µM
In short: as §1

CP291 = test: as above; conditions: P. falciparum in erythrocytes, SYBR Green DNA, 72 h; series mostly up to 28.7 µM
In short: as §1

CP297 = test: as above; conditions: P. falciparum in erythrocytes, SYBR Green DNA, 72 h; series mostly up to 28.7 µM
In short: as §1

CP315 = test: as above; conditions: P. falciparum in erythrocytes, SYBR Green DNA, 72 h; series mostly up to 28.7 µM
In short: as §1

CP335 = test: as above; conditions: P. falciparum in erythrocytes, SYBR Green DNA, 72 h; series mostly up to 12.8 µM
In short: as §1

DIV17 = test: as above; conditions: P. falciparum in erythrocytes, SYBR Green DNA, 72 h; series mostly up to 28.7 µM
In short: as §1

Dd2 = test: as above; conditions: P. falciparum in erythrocytes, SYBR Green DNA, 72 h; series mostly up to 28.7 µM
In short: as §1

FAB9 = test: as above; conditions: P. falciparum in erythrocytes, SYBR Green DNA, 72 h; series mostly up to 28.7 µM
In short: as §1

JCK = test: as above; conditions: P. falciparum in erythrocytes, SYBR Green DNA, 72 h; series mostly up to 28.7 µM
In short: as §1

PC15 = test: as above; conditions: P. falciparum in erythrocytes, SYBR Green DNA, 72 h; series mostly up to 28.7 µM
In short: as §1

SC27B = test: as above; conditions: P. falciparum in erythrocytes, SYBR Green DNA, 72 h; series mostly up to 28.7 µM
In short: as §1

[1] = qHTS assay for small molecule antagonists of peroxisome proliferator-activated receptor delta signaling (AID 588535); conditions: HEK293T PPARd-UAS-bla, beta-lactamase FRET ratio, 18 h; 460 nm channel;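 further: cells co-treated with a PPAR-delta agonist as stimulator during compound exposure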
In short: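 HEK293T PPAR-delta-UAS-bla cells, 4000/well, 2% charcoal/dextran FBS; 5 h 37 C; cpd titration; 18 h 37 C; CCF4 2 h RT; FI 460/530 nm; Hill fit → IC50, efficacy.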

[2] = qHTS assay for small molecule antagonists of retinoid X receptor alpha signaling (AID 588546); conditions: HEK293T RXRa-UAS-bla, beta-lactamase ratio, antagonist mode; measured here: W530 green channel, cytotoxicity proxy;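 further: cells stimulated with 9-cis-retinoic acid as agonist; on the % scale 0 is the no-effect control and ±100 the full control effect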
In short: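 Beta-lactamase reporter inhibition, read as CCF4 fluorescence ratio (ex 405, em 460/530 nm) after 2 h at RT. HEK293T UAS-bla cells, 2500/well, were stimulated with 9-cis-RA at 500 or 100 nM final alongside test compound for 18 h at 37 C.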

[3] = qHTS assay for small molecule activators of the p53 signaling pathway (AID 651743; active means well fitted activation curve with a large enough effect in the signal ratio, not every such curve was filed as active; the % refers to the signal ratio; further: potency means the concentration at half of the fitted maximal effect; on activation: % of control where 0% means no effect); conditions: HCT-116 p53RE-bla, beta-lactamase FRET ratio, 16 h; activation: stronger effect = higher value
In short: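 Read-out is fluorescence intensity from the LiveBLAzer B/G FRET substrate, added for 2 hours at room temperature after HCT-116 p53RE-bla cells had been incubated with compounds for 16 hours at 37 C.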

[4] = qHTS assay for small molecule agonists of the antioxidant response element (ARE) signaling pathway measured by Nrf2-dependant transcriptional activity - cell viability counter screen (AID 720653; active means well fitted curve in the direction sought with a large enough effect in the repeat runs; an effect the other way counts as inactive or inconclusive; further: on the % scale 0 is the no-effect control and ±100 the full control effect); conditions: ARE-bla HepG2 viability, CellTiter-Glo ATP luminescence, 16 h; stronger effect = lower value
In short: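 Cytotoxicity counter screen: intracellular ATP quantified by CellTiter-Glo luminescence in the same ARE-bla HepG2 plates, after 16 h compound exposure and a 2 h beta-lactamase substrate step.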

[5] = S16 Schwann cell PMP22 intronic element beta-lactamase assay (AID 624044; calls by dose curve;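 further: 0% = DMSO and -100% = potassium clavulanate positive control; nearly all actives have a fitted effect of over 15% in size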); conditions: S16 rat Schwann cells, PMP22 element beta-lactamase FRET, 24 h; ratio activity, negative = inhibition: at 38.3 µM (top of the series) unless noted
In short: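 Rat S16 Schwann cells with beta-Lac driven by a PMP22 intronic element, compound-treated 24 h at 37 °C. LiveBLAzer FRET B/G read: 460 nm normalized to potassium clavulanate vs DMSO; 535 nm FRET as viability; concentration-effect curves classified.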

ICS = test: qHTS profiling for inhibitors of Plasmodium falciparum proliferation (AID 504749); further: nearly all actives have a fitted effect of over 60% in size; further: potency means the concentration at half of the fitted maximal effect;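 on activity, negative = inhibition: 0% = DMSO vehicle and full inhibition = artemisinin control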; conditions: P. falciparum in erythrocytes, SYBR Green DNA, 72 h; series mostly up to 28.7 µM
In short: as §1

TAB113 = test: as above; conditions: P. falciparum in erythrocytes, SYBR Green DNA, 72 h; series mostly up to 28.7 µM
In short: as §1

CNc1ccc(C(=O)CC(O)CCC(C)C2OC(=O)CC(O)CC(=O)CC(O)CC(O)CC(O)CC(O)CC3(O)CC(O)C(C(=O)OC)C(CC(O[C@@H]4OC(C)C(O)C(N)C4O)/C=C/C=C/C=C/C=C/C=C/C=C/C=C/C2C)O3)cc1 (stereo not given in full)
inactive: Potency (7G8) | Potency (CP237) | Potency (CP268) | Potency (CP291) | Potency (CP297) | Potency (CP315) | Potency (CP335) | Potency (DIV17) | Potency (Dd2) | Potency (FAB9) | Potency (JCK) | Potency (PC15) | Potency (SC27B)

CNC(=O)Oc1cccc2c1OC(C)(C)O2
-10.6%: max response [2]
28.5%: max response [1]
inactive: activation [3] 0.009% | max response [4] -5.36%

CC(C)Nc1nc(Cl)nc(NC(C)C)n1
-10.2%: max response [2]
16.2%: max response [1]
inactive: activation [3] -2.19% | max response [4] -2.76%

C=CC1CN2CCC1CC2C(OC(=O)OCC)c1ccnc2ccc(OC)cc12 (stereo not given)
inactive: Potency [5]
active: Potency (7G8) 2.51 µM | Potency (CP237) 7.08 µM | Potency (CP291) 12 µM | Potency (CP335) 9.53 µM | Potency (DIV17) 13.5 µM | Potency (Dd2) 5.01 µM | Potency (FAB9) 10 µM | Potency (ICS) 3.98 µM | Potency (PC15) 3.98 µM | Potency (TAB113) 8.91 µM

O=C(O)COc1cc(Cl)c(Cl)cc1Cl
20.3%: max response [2]
15.2%: max response [1]
inactive: max response [4] -9.62%

O=C1C=C2C=CC3C[C@@]2(O1)C1CCCCN31 (stereo not given in full)
active: Potency (7G8) 8.91 µM | Potency (CP237) 5.01 µM | Potency (CP297) 12 µM | Potency (CP315) 16.9 µM | Potency (DIV17) 15.1 µM | Potency (Dd2) 11.2 µM | Potency (ICS) 7.94 µM | Potency (TAB113) 14.1 µM

CCc1cccc(C)c1N(C(=O)CCl)C(C)COC (stereo not given)
inactive: activation [3] -2.17% | max response [4] -0.37%
0.387%: max response [2]

CC(C)OC(=O)Nc1cccc(Cl)c1
2.77%: max response [1]
-4.63%: max response [2]
inactive: activation [3] 1.93% | max response [4] -10.2%

N#Cc1c(Cl)cccc1Cl
41.3%: max response [1]
inactive: activation [3] -3.69% | max response [4] 0.251%
-15.4%: max response [2]

CC(C)CC(CN)CC(=O)O (stereo not given)
inactive: Potency [5]

COc1cc2c(cc1OC)[C@@]13CCN4CC5=CCOC6CC(=O)N2C1[C@H]6[C@@H]5C[C@@H]43 (stereo not given in full)
inactive: Potency [5] | Potency (7G8) | Potency (CP237) | Potency (CP268) | Potency (CP291) | Potency (CP297) | Potency (CP315) | Potency (CP335) | Potency (DIV17) | Potency (Dd2) | Potency (FAB9) | Potency (ICS) | Potency (JCK) | Potency (PC15) | Potency (SC27B) | Potency (TAB113)

CNC(C)[C@@H](O)c1ccccc1 (stereo not given in full)
inactive: Potency [5] | Potency (CP237) | Potency (CP268) | Potency (CP291) | Potency (CP315) | Potency (CP335) | Potency (DIV17) | Potency (Dd2) | Potency (FAB9) | Potency (ICS) | Potency (JCK) | Potency (PC15) | Potency (SC27B) | Potency (TAB113)

CCCCCCCCCc1ccc(O)cc1
-16.1%: max response [2]
-9.37% and -27.9%: max response [1]
inactive: activation [3] -1.55% and -0.009% | max response [4] -6.51% and -5.9%

CCCCSP(=O)(SCCCC)SCCCC
inactive: activation [3] -2.51% | max response [4] 12.3%
-5.76%: max response [1]

CCC(C)C1O[C@]2(C=CC1C)CC1CC(C/C=C(\C)[C@H](OC3CC(OC)C(O[C@H]4CC(OC)[C@@H](O)C(C)O4)C(C)O3)[C@@H](C)/C=C/C=C3\COC4C(O)C(C)=C[C@H](C(=O)O1)[C@@]34O)O2 (stereo not given in full)
active: Potency (7G8) 10 µM | Potency (CP291) 10.7 µM | Potency (CP297) 13.5 µM | Potency (CP335) 6.75 µM | Potency (DIV17) 12 µM | Potency (Dd2) 11.2 µM | Potency (ICS) 7.08 µM | Potency (SC27B) 11.2 µM
inactive: Potency [5]

CC([C@H](O)c1ccccc1)N(C)C (stereo not given in full)
inactive: Potency [5] | Potency (CP268) | Potency (CP291) | Potency (CP297) | Potency (CP315) | Potency (CP335) | Potency (FAB9) | Potency (JCK) | Potency (PC15) | Potency (SC27B) | Potency (TAB113)
active: Potency (7G8) 11.2 µM

CCC(=O)Nc1ccc(Cl)c(Cl)c1
inactive: activation [3] 4.6% | max response [4] -7.64%
-13.9%: max response [2]

O=c1ccc2cc(O[C@H]3O[C@@H](CO)[C@@H](O)[C@@H](O)[C@@H]3O)c(O)cc2o1
inactive: Potency (7G8) | Potency (CP237) | Potency (CP268) | Potency (CP291) | Potency (CP297) | Potency (CP315) | Potency (CP335) | Potency (Dd2) | Potency (FAB9) | Potency (ICS) | Potency (JCK) | Potency (PC15) | Potency (SC27B) | Potency (TAB113)

CCS(=O)CCSP(=O)(OC)OC (stereo not given)
-0.327%: max response [2]
inactive: activation [3] -0.772% | max response [4] -6.55%
34.5%: max response [1]

COP(N)(=O)SC (stereo not given)
-17.3% and -16.5%: max response [2]
inactive: activation [3] 0.404% and 2.15% | max response [4] 9.18% and -6.05%
57.3% and -26.4%: max response [1]

O=C1C(Cl)=C(Cl)C(=O)C(Cl)=C1Cl
-78.9%: max response [1]
active: Potency [3] 25.1 µM
